Test results from PubChem BioAssay (NCATS).
Results filed as inconclusive are left out. Calls of active or inactive are those of the source. Unless noted, calls come from the whole dose curve; as a rule, active = well fitted curve in the direction sought with a large enough effect; inconclusive = small, poorly fitted or top-dose-only effect, or another doubt; inactive = no such curve, though single readings can be large; an effect the other way counts as inactive or inconclusive.

Tests used:
[1] = Natriuretic polypeptide receptor (hNpr1) antagonism - Pilot counterscreen GloSensor control cell line (AID 1347045; calls by dose curve; note: series mostly up to about 38 µM)
Procedure, shortened: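 The SNP-driven cGMP luminescence signal (50 uM, 20 min, room temperature) was measured in GloSensor HEK293 control cells. Compounds were tested as a LOPAC titration series and preincubated for 30-50 min.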

[2] = target: Atrial natriuretic peptide receptor 1 (Homo sapiens) (UniProt P16066); assay: Natriuretic polypeptide receptor (hNpr1) antagonism - Pilot screen (AID 1347049; calls by dose curve;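 note: HEK293 cells with hNpr1 and GloSensor cGMP luciferase stimulated by 0.1 nM hNppA; agonist-evoked cGMP luminescence read 20 min after hNppA addition; series mostly up to about 58 µM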)
Procedure, shortened: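 Receptor antagonism read as cGMP-dependent luminescence in hNpr1/pGS-40F HEK293 cells: pre-read after 30 min compound exposure, post-read 20 min after hNppA agonist at 0.1 nM final, all at room temperature, protected from light; A-71915 titration as control.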

[3] = target: Atrial natriuretic peptide receptor 2 (Homo sapiens) (UniProt P20594); assay: Natriuretic polypeptide receptor (hNpr2) antagonism - Pilot subtype selectivity assay (AID 1347050; calls by dose curve; note: potency is the fitted concentration of half-maximal effect)
Procedure, shortened: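 Antagonist mode: compounds (LOPAC1280, seven 1:5 dilutions) added 30 min before 1 nM hNppC stimulation of hNpr2-HEK293 cGMP-sensor cells; luminescence read before and 20 min after agonist at ambient temperature.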

[4] = NS1 protein of Zika virus - qHTS assay to identify small molecule inhibitors in human HEK 293 cells (AID 1347053); note: series mostly up to about 46 µM; nearly all actives have a fitted effect of over 55% in size
Procedure, shortened: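 Readout was TR-FRET using paired anti-NS1 antibodies after 24 h infection of HEK 293 cells with ZIKV MR766 (MOI = 0.5). Compound preceded virus by 1 h; reduced signal reflects lower NS1 expression.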

[5] = target: T1, Tyrosine-protein phosphatase non-receptor type substrate 1 (Homo sapiens) + Leukocyte surface antigen CD47 (Homo sapiens) (UniProt P78324+Q08722); assay: CD47-SIRPalpha protein protein interaction - LANCE assay qHTS validation (AID 1347057; active = well fitted curve in the direction sought with a large enough effect in the signal ratio, with a control signal flat, not every such curve was filed as active; the % refers to the signal ratio; note: series mostly up to about 38 µM)
Procedure, shortened: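 Inhibition of soluble CD47/SIRPalpha ectodomain association by titrated compounds, measured as 665/615 nm time-resolved FRET ratio after sequential 30 min room-temperature incubations.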

[6] = target: T1, Tyrosine-protein phosphatase non-receptor type substrate 1 (Homo sapiens) + Leukocyte surface antigen CD47 (Homo sapiens); assay: CD47-SIRPalpha protein protein interaction - Alpha assay qHTS validation (AID 1347059);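 note: bead proximity luminescence from CD47 binding SIRPalpha after compound preincubation with SIRPalpha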
Procedure, shortened: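 AlphaScreen signal between CD47-His (12.5 nM) and biotin-SIRPalpha (25 nM) soluble extracellular domains, bead-captured via Ni-NTA and streptavidin. Compounds, in 7-point titrations, met SIRPalpha 30 min before CD47; PBS pH 7.4 with 0.05% IGEPAL.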

[7] = target: Parathyroid hormone/parathyroid hormone-related peptide receptor (Homo sapiens) (UniProt Q03431); assay: qHTS for PTHR1 Agonists: Optimization Screen against the NCGC LOPAC library (AID 1347079);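 note: GloSensor cAMP luminescence in HEK-293 GP2 cells expressing human PTHR1 with IBMX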
Procedure, shortened: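 Signal increase flags agonism. GP2 cells, derived from HEK-293, express human PTHR1 and a GloSensor cAMP construct.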

[8] = target: T1, Tyrosine-protein phosphatase non-receptor type substrate 1 (Homo sapiens) + Leukocyte surface antigen CD47 (Homo sapiens); assay: CD47-SIRPalpha protein protein interaction - HTRF assay qHTS validation (AID 1347058; active = well fitted curve in the direction sought with a large enough effect in the signal ratio, not every such curve was filed as active; the % refers to the signal ratio; note: series mostly up to about 38 µM)
Procedure, shortened: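 Soluble extracellular domains (6His-CD47, Avi-tag-biotinylated SIRPalpha) in PBS pH 7.4 with 0.05% IGEPAL CA-630. Compounds were preincubated 30 min at RT with CD47 and anti-His-Eu, then SIRPalpha and SAV-XL665 were added. TR-FRET 665/615 ratio.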

[9] = qHTS of pediatric cancer cell lines to identify multiple opportunities for drug repurposing: Primary screen for DAOY cells (AID 1347090); note: series mostly up to about 46 µM; nearly all actives have a fitted effect of over 55% in size
Procedure, shortened: (§1)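 Cell viability, CellTiter-Glo luminescence; 500-1,000 cells/well, 8- or 11-point titration, 48 h compound exposure at 37 degrees C, 5% CO2. Controls: DMSO neutral, bortezomib 2.3 µM final as positive.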

[10] = qHTS of pediatric cancer cell lines to identify multiple opportunities for drug repurposing: Primary screen for A673 cells (AID 1347092); note: nearly all actives have a fitted effect of over 45% in size; note: potency is the fitted concentration of half-maximal effect
Procedure, shortened: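 48 h compound exposure, A673, 500-1,000 cells/well, 37 degrees C/5% CO2. MIPE: 11-point, 0.78 nM-46 µM; NPC: 8-point, 0.59 nM-46 µM (final). Readout CellTiter-Glo luminescence after 15 min RT.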

[11] = qHTS of pediatric cancer cell lines to identify multiple opportunities for drug repurposing: Primary screen for SK-N-MC cells (AID 1347093); note: potency is the fitted concentration of half-maximal effect
Procedure, shortened: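 Metabolically active cells were quantified by ATP-dependent luminescence (CellTiter-Glo, 15 min at room temperature) following 48 h treatment. Cells had been plated at 500-1,000 per well and settled for 5 h beforehand.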

[12] = qHTS of pediatric cancer cell lines to identify multiple opportunities for drug repurposing: Primary screen for SJ-GBM2 cells (AID 1347091); note: potency is the fitted concentration of half-maximal effect
Procedure, shortened: as §1

[13] = qHTS of pediatric cancer cell lines to identify multiple opportunities for drug repurposing: Primary screen for TC32 cells (AID 1347089); note: nearly all actives have a fitted effect of over 60% in size
Procedure, shortened: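 In the primary qHTS, MIPE compounds were tested at 11 concentrations (0.78 nM to 46 µM) and NPC compounds at 8 (0.59 nM to 46 µM) on TC32 cells for 48 h. CellTiter-Glo luminescence gave viability.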

Measured: Potency

T1 sequence (P78324 whole entry, looked up, the tested form may be a part): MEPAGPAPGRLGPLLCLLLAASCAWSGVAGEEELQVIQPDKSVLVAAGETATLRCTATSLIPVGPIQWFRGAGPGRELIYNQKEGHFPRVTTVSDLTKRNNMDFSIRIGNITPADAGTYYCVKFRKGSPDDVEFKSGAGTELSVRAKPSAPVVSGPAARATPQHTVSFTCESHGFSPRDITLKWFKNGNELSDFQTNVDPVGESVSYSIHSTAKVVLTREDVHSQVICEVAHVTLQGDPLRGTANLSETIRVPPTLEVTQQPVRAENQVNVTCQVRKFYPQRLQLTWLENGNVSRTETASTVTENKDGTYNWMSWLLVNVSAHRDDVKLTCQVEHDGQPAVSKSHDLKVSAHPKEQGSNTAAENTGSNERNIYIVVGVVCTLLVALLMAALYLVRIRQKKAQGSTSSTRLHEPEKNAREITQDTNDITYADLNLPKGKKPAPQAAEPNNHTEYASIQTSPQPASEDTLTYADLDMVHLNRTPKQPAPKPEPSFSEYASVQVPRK
T1 sequence (Q08722 whole entry, looked up, the tested form may be a part): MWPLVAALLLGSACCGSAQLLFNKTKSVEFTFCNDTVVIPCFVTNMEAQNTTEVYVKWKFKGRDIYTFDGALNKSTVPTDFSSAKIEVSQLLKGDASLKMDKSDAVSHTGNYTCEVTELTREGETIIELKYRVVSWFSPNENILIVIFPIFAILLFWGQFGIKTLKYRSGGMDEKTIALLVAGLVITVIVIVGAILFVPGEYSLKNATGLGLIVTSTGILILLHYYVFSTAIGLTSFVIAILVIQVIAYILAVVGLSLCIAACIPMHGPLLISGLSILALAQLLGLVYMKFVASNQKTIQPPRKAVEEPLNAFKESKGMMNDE
Chain of Atrial natriuretic peptide receptor 2 (Homo sapiens) (P20594 whole entry, looked up): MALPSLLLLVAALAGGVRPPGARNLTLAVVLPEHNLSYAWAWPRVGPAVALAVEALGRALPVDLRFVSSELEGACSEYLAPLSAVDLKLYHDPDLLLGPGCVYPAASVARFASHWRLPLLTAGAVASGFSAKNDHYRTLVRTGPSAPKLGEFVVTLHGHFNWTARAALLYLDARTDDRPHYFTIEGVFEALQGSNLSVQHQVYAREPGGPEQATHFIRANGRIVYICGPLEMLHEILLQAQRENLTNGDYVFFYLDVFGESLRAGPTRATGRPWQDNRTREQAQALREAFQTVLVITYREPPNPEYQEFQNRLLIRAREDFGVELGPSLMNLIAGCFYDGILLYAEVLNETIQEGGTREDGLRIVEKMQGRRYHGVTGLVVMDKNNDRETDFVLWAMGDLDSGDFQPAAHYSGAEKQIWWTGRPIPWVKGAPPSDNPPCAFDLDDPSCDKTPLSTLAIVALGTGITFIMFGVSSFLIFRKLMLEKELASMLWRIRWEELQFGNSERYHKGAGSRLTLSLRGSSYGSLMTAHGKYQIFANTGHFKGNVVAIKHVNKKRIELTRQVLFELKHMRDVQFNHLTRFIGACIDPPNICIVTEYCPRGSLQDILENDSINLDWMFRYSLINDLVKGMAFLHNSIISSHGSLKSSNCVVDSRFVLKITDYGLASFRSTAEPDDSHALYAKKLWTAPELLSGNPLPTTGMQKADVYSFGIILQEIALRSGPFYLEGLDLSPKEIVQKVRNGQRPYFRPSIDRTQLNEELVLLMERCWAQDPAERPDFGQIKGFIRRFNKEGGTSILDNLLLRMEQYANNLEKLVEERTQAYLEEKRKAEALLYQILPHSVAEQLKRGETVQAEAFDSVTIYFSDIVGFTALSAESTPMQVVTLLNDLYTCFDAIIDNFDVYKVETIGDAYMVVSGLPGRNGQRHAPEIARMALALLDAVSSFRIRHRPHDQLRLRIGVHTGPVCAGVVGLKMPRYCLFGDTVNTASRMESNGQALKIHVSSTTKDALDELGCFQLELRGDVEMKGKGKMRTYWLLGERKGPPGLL
Chain of Atrial natriuretic peptide receptor 1 (Homo sapiens) (P16066 whole entry, looked up): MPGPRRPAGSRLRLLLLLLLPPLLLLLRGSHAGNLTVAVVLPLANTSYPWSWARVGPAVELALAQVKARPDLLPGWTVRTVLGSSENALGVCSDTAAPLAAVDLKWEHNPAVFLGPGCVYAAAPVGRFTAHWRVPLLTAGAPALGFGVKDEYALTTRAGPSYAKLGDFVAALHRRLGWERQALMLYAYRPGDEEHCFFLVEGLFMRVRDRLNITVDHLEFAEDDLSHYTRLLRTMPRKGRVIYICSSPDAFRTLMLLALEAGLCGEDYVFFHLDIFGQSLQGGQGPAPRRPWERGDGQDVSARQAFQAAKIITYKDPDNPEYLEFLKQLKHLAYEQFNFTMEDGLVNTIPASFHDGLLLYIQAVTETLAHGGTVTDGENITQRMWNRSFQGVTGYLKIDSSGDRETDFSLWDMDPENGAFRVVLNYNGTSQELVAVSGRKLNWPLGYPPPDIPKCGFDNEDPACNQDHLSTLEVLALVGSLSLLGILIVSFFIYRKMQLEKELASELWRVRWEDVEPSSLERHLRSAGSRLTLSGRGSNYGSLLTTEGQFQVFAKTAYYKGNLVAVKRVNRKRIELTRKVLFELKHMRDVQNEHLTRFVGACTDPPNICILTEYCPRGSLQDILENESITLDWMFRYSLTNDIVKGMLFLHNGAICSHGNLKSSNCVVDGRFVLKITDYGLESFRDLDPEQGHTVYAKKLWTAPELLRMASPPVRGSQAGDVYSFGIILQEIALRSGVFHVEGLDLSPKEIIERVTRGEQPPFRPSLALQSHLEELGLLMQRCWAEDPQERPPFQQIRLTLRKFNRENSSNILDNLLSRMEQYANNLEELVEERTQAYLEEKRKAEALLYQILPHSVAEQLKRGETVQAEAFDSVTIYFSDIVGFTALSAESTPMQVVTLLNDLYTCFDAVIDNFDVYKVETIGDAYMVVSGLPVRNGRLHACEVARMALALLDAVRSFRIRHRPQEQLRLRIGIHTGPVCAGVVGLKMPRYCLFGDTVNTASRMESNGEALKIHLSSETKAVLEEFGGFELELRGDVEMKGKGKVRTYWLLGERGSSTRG
Chain of Parathyroid hormone/parathyroid hormone-related peptide receptor (Homo sapiens) (Q03431 whole entry, looked up): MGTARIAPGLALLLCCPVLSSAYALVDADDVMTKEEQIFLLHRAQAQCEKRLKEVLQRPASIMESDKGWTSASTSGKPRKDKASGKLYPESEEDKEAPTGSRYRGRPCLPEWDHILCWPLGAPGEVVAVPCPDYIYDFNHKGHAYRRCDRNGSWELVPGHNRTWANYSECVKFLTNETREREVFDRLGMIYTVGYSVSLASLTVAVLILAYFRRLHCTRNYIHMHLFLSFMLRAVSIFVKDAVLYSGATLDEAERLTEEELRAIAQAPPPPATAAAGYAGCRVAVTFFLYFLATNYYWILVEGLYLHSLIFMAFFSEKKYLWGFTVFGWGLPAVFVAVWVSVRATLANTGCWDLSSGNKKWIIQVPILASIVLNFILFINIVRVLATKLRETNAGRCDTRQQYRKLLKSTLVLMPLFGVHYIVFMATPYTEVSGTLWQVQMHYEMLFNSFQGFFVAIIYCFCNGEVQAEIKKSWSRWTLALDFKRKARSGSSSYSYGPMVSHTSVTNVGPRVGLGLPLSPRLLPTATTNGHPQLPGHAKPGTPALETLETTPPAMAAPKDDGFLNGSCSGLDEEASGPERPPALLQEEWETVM

CC(C)(C)c1onc(OCP(=O)(O)O)c1CC(N)C(=O)O (configuration not stated)
inactive: [1] | [2] | [3] | [4] | [5] | [6] | [7]

C[C@]12CC[C@@H]3c4ccc(O)cc4CC[C@H]3[C@@H]1CCC2=O
not listed: [12] | [13]
inactive: all other assays above

OCCN1CCN(CCCN2c3ccccc3Sc3ccc(Cl)cc32)CC1
active: [3] 16.5 µM | [12] 21.1 µM | [10] 21.1 µM
inactive: [2] | [7]

COC(=O)[C@H]1[C@H]2C[C@@H]3c4[nH]c5cc(OC)ccc5c4CCN3C[C@H]2C[C@@H](OC(=O)COc2ccc(OC)cc2)[C@@H]1OC
inactive: [4] | [13] | [9] | [12] | [10]

CC(C)(C(=O)O)c1ccc(C(O)CCCN2CCC(C(O)(c3ccccc3)c3ccccc3)CC2)cc1 (configuration not stated)
inactive: [4] | [7] | [13] | [9] | [12] | [10] | [11]

CC(CN(C)C)CN1c2ccccc2CCc2ccccc21 (configuration not stated)
not listed: [3] | [10] | [12]
inactive: all other assays above

CC(=O)OCC(=O)[C@@]1(O)CC[C@H]2[C@@H]3CCC4=CC(=O)CC[C@]4(C)[C@H]3C(=O)C[C@@]21C
not listed: [11]
inactive: all other assays above

NC(=O)c1ncn([C@@H]2O[C@H](CO)[C@@H](O)[C@H]2O)n1
not listed: [1] | [13]
inactive: all other assays above

CCCCCCCCCCCCCCCC(=O)NCCO
not listed: [1] | [5] | [6] | [8] | [12]
inactive: all other assays above

Cc1c(O)cccc1C(=O)N[C@@H](CSc1ccccc1)[C@H](O)CN1C[C@H]2CCCC[C@H]2C[C@H]1C(=O)NC(C)(C)C
inactive: [4] | [5] | [8] | [6]
active: [12] 21.1 µM | [11] 26.6 µM
